Rows were chosen to be rich in hits. Some 21% of all compounds tested hit in one or more screens of this group.
CHX counter – counter-screen hit for Shiga toxin inhibitors, cycloheximide; cell reporter, cycloheximide protein synthesis inhibition counterscreen; max response, %; 300,000 tested, 12% active; AID 2314; in the data active means max response mostly above about 13%, no sharp cut-off; inactive means mostly below about 14%; further: read at 38.3 µM for the half of the compounds with a filed dose; 0% is about no effect
Pf growth 48h – P. falciparum growth inhibition at 48 hours (one generation) | P. falciparum luciferase growth in erythrocytes, 48 h | Potency, µM (titrated, usually from 28.7 µM), for inactives: at the highest dose activity change, negative = inhibition, usual class: inhibitors | 310,000 tested, 5.9% active; further: potency means the concentration at half of the fitted maximal effect; on the % scale 0 is the no-effect control and ±100 the full control effect
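A one-generation exposure of luciferase-tagged malaria parasites in RPMI 1640/Albumax erythrocyte culture, 37 C and 5% CO2. Inhibition is inferred from decreased luminescence after adding detection reagent.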
Pf growth 96h – P. falciparum growth inhibition at 96 hours | P. falciparum luciferase reporter growth, 96 h | Potency, µM (doses to about 28.7 µM), inactives show at the highest dose activity change, negative = inhibition, hits mostly inhibitors | 320,000 tested, 6.9% active | AID 504834; further: potency means the concentration at half of the fitted maximal effect; on the % scale 0 is the no-effect control and ±100 the full control effect
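96 h incubation, 37 C, 5% CO2, of luciferase-reporter P. falciparum-infected RBCs (2% hematocrit, 0.05% parasitemia final) with test compounds; endpoint luminescence.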
Shiga inhibitor – Shiga toxin inhibition; inhibition, % at 38.7 µM; Vero cells, Shiga toxin protein synthesis inhibition reporter; AID 2315; 290,000 tested, 9.2% active; in the data active means inhibition mostly above about 28%, no sharp cut-off; inactive means mostly below about 43%; further: 0% is about no effect
NS1 function inh – influenza NS1 inhibition; Potency, µM (series often up to 46.1 µM), for inactives: at the highest dose activity, positive = more growth; 270,000 tested, 0.4% active; calls by dose curve; further: potency means the concentration at half of the fitted maximal effect; actives are rising curves; nearly all actives have a fitted effect of over 50% in size
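In this qHTS, NS1 from influenza A is expressed in budding yeast, where it slows growth. Cells are switched from glucose to 2% galactose medium (pH 6.0, -URA), treated with compound, and growth recovery is read at OD600.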
* marks the source's active call; other numbers are inactive results; u = inconclusive; x = no result shown; [ ] = dose if it differs, or a comment. Unless noted, the call rests on the fitted dose curve; in most records, active means well fitted inhibition curve with a large enough effect; inconclusive means small, poorly fitted or top-dose-only effect, or another doubt; inactive means no such curve, though single readings can be large or run the other way.

SMILES	CHX counter	Pf growth 48h	Pf growth 96h	Shiga inhibitor	NS1 function inh
O=C(Nc1ccc2oc(-c3ccncc3)nc2c1)c1ccccc1	6	7%	156%	18	x
O=C(OCC(=O)N1CCCC1=O)C1CCN(S(=O)(=O)c2c(Cl)cccc2Cl)CC1	0	11%	43%	-17	-12%
COc1ccc2cc(Br)ccc2c1CC(=O)NC1CC(C)(C)NC(C)(C)C1	2	x	8.3µM*	-16	-8%
COc1ccccc1OCC(=O)Nc1cc(S(=O)(=O)N2CCCCC2)ccc1N1CCCCC1	1	5.2µM*	2.1µM*	-2	u
Nc1n[nH]c(N)c1N=Nc1cccc(C(F)(F)F)c1	15	2%[0.00184 µM]	15%	22	-1%
CN1CCN(c2ccc(Cl)cc2NC(=O)C2COc3ccccc3O2)CC1 (centres undefined)	0	8.3µM*	2.3µM*	9	-41%
COc1ccc(C(=O)Nc2ccc(N3CCN(Cc4ccccc4)CC3)cc2)cc1	-1	-7%	0%	-25	2%
O=C(CN1CCN(c2ccc(F)cc2)CC1)NCc1ccc(Cl)cc1	1	-13%	-25%	-10	-10%
COc1cc2c(C(=O)N3CCOCC3)c(CSc3ccccc3)n(C)c2cc1Br	-7	-15%	u	21	x
Cc1nc(C)c(C(=O)Nc2cccc(F)c2)s1	19*	44%	49%	35*	-4%
CCOC(=O)N1CCN(CC(O)COc2ccccc2[N+](=O)[O-])CC1 (centres undefined)	11*	7%	u	18	4%
CC1CCCN(C(=O)c2ccc3nc[nH]c3c2)C1 (centres undefined)	-3	x	23%	-18	4%
O=C(/C=C/c1ccc(Br)cc1)NC1CCCCCC1	17*	120%	160%	62*	-36%
CC(=O)N1c2ccc(S(=O)(=O)N3CCC(C(=O)N4CC(C)CC(C)C4)CC3)cc2CC1C (centres undefined)	7	u	-12%	-4	8%
O=C(/C=C/Nc1ccccc1Oc1ccccc1)c1ccco1	51*	10µM*	u	119*	-6%
O=C(Nc1ccc(Nc2ccccc2)cc1)c1ccc(Br)o1	27*	6%	128%	61*	-121%
Cc1cc(C)nc(N/N=C/c2sccc2C)n1	26*	22%	u	77*	-5%
Cc1ccc(CCN2CC(C(=O)NCCCN3CCOCC3)CC2=O)cc1 (centres undefined)	-3	14%	8%	-8	1%
CCC1(c2ccc(F)cc2)NC(=O)N(CC(=O)Nc2ccccc2Cl)C1=O (centres undefined)	-2	-10%	u	-3	-3%
CCc1nc(NC(C)(C)C)c2cnn(-c3ccccc3)c2n1	41*	51%	-6%	99*	-2%
CCCCC(=O)Nc1nn(CC)c2nc3c(C)cccc3cc12	-3	x	u	-5	-6%
COc1ccccc1N1CCN(C(=O)C(Sc2ccccc2)c2ccccc2)CC1 (centres undefined)	-1	13µM*	7%	-2	-5%
CCCCC(=O)NCCc1cc2c(C)ccc(C)c2[nH]c1=O	x	x	x	x	-4%
c1csc(-c2ccn[nH]2)c1	13*	19%	44%	72	6%
Cc1nc(Cl)sc1C(=O)Nc1cccc(Cl)c1	31*	-10%	u	x	-19%
SMILES	CHX counter	Pf growth 48h	Pf growth 96h	Shiga inhibitor	NS1 function inh
Cc1ccccc1NC(=S)N1CCN(c2ccccc2)CC1	-1	u	u	x	9%
O=C(Cc1ccc(F)cc1)N1CCC(CC2CC(c3ccc(Cl)cc3)=NO2)(C(=O)NCC2CCCCC2)CC1 (centres undefined)	-2	u	4.7µM*	-2	23%
O=C(CNS(=O)(=O)c1cccs1)N1CCN(c2ccccc2F)CC1	35*	27%	u	71*	0%
CCC(=O)c1cc2c(cc1NC(=O)c1ccccc1)OCCO2	1	x	46%	-2	-49%
CC(=O)Nc1cccc(NC(=O)c2ccc3[nH]c(C)c(C)c3c2)c1	20*	61%	63%	56*	8%
NNC(=O)c1ccc(COc2cccc3cccnc23)cc1	32*	-51%[5.75 µM]	4%	75	x
Cc1ccc(OCC(=O)Oc2cccc(C)c2C)cc1	-1	41%	12µM*	x	-3%
CCNS(=O)(=O)c1ccc(CCC(=O)NCc2ccccc2)cc1	5	-28%[5.75 µM]	16%	9	6%
CCOC(=O)[C@H]1[C@H]2COc3ccc(Cl)cc3[C@@H]2N2C(=O)CNC(=O)[C@@]12C	x	26%	u	x	x
CC(=O)Nc1cccc(C(=O)N/N=C/c2ccccc2F)c1	46*	225%	6.6µM*	28*	8%
COc1ccc(C(=O)N2CCN(CCNC(=O)C(=O)Nc3ccc(Br)cc3)CC2)cc1	4	-16%	17%	-9	-3%
CCOC(=O)c1sc(S(C)=O)c2c1CCc1conc1-2 (centres undefined)	-2	u	u	-7	-2%
COc1cc(NC(=O)c2cc(C(C)C)on2)c(OC)cc1Cl	13*	13µM*	-11%	32	-9%
O=C(c1cccs1)N(Cc1ccco1)c1nc(-c2ccc(F)cc2)cs1	-3	13µM*	-12%	2	10%
O=C(O)c1cccc(NC2=C(n3nnc4ccccc43)C(=O)c3ccccc3C2=O)c1	-1	5.2µM*	1.9µM*	6	1%
Cc1ccc(C)c(NC(=O)C2CC(=O)N(C3CCCCC3)C2)c1 (centres undefined)	-4	10%	u	17	0%
COc1cc(/C=C/C(=O)N2CCC=CC2=O)cc(OC)c1OC	x	9.3µM*	u	x	x
CCOc1cc(/C=C/C(=O)c2ccc(OC)c(CN3CCOCC3)c2)cc(Br)c1O	-6	13µM*	9.3µM*	1	6%
CCOc1ccc(NC(=O)C(=S)NC2CCCCC2)cc1	22*	18%	8%	37	0%
Nc1nc(NCCc2ccccc2)nc(NCCO)c1[N+](=O)[O-]	0	u	u	18	6%
O=C(/C=N\O)NCCCNCc1ccccc1	-1	-5%	5.9µM*	2	6%
CC(C)(C)c1ccc(C(=O)Nc2ccc(CC(=O)O)cc2)o1	-12	x	2.3µM*	-19	-1%
Cc1sc2ncnc(N/N=C/c3ccccc3O)c2c1C	36*	2.9µM*	6%	34*	-47%
CCC(=O)Nc1ccc(C2=Nn3c(nnc3C(C)C)SC2)cc1	10	u	u	27	1%
Brc1ccc(-c2nnc3n2-c2ccccc2CC3)cc1	-1	1%	-13%	-10	-32%
COc1cc(-c2noc(CCC(N)=O)n2)cc(OC)c1OC	-3	-5%	9.3µM*	-7	-2%
O=C(Cn1nnnc1CN1CCOCC1)N1CCC(c2cccc(Cl)c2)C1 (centres undefined)	-2	4%	20%	-13	-4%
CC12CC3CC(C)(C1)CC(NCc1ccncc1)(C3)C2	-9	-4%	u	-21	x

Screening results (PubChem)
